Source: paper PMC7862700, “An all-to-all approach to the identification of sequence-specific readers for epigenetic DNA modifications on cytosine”

What was measured:
Assay in all cases: DAPPL (digital affinity profiling via proximity ligation, sequencing); 10 mM Tris-HCl pH 7.5, 50 mM NaCl, 1 mM DTT, 4% glycerol, room temperature, 30 min; GST-TFs on glutathione beads, 16-mer random dsDNA library, 0.1% formaldehyde crosslink after washing; high values mean tight binding
[1] = biological target: T1, FLI1 (Homo sapiens, UniProt Q01543 1-452); settings: protein: recombinant; tags: N-terminal GST; dsDNA, one strand shown
T1 sequence: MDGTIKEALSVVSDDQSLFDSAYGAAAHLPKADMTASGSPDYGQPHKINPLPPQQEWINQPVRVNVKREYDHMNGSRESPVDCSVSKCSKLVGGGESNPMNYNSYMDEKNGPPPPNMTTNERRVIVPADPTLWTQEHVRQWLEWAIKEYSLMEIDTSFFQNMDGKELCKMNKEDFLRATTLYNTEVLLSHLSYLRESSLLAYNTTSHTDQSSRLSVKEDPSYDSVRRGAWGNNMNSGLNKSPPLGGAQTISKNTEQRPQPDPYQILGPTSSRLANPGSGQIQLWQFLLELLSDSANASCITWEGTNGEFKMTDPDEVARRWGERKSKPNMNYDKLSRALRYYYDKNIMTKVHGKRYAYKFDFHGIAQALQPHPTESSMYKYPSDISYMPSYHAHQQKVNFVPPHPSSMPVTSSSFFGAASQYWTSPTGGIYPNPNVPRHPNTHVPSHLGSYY
Summary of the method: (§1)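 GST fusions of human transcription factors were expressed in yeast and captured with glutathione beads. Once given DNA barcodes and pooled alongside a tag-only sample, they were incubated for 30 min at room temperature with 200 nmole of a random double-stranded 16-mer DNA library in Tris/NaCl/DTT/glycerol buffer, then washed, crosslinked (0.1% formaldehyde), proximity-ligated, PCR-amplified and sequenced on an Illumina NextSeq500. The binding signal of each hexamer is its read frequency for a factor divided by its frequency for the tag-only sample.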

[2] = biological target: T2, ELK1 (Homo sapiens, UniProt P19419 1-428); settings: protein: recombinant; tags: N-terminal GST; dsDNA, one strand shown
T2 sequence: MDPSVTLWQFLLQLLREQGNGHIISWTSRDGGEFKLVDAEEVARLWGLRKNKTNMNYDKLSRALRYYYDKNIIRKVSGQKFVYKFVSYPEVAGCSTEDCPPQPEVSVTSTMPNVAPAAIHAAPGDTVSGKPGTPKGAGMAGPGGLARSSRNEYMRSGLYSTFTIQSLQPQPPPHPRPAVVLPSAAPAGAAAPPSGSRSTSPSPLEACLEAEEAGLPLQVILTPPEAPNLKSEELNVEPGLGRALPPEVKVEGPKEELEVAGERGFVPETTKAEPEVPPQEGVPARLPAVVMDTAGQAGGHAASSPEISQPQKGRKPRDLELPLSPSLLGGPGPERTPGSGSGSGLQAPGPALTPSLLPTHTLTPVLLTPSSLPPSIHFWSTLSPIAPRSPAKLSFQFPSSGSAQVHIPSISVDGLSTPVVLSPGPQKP
Summary of the method: as §1

[3] = biological target: T3, GABPA (Homo sapiens, UniProt Q06546 1-454); settings: protein: recombinant; tags: N-terminal GST; dsDNA, one strand shown
T3 sequence: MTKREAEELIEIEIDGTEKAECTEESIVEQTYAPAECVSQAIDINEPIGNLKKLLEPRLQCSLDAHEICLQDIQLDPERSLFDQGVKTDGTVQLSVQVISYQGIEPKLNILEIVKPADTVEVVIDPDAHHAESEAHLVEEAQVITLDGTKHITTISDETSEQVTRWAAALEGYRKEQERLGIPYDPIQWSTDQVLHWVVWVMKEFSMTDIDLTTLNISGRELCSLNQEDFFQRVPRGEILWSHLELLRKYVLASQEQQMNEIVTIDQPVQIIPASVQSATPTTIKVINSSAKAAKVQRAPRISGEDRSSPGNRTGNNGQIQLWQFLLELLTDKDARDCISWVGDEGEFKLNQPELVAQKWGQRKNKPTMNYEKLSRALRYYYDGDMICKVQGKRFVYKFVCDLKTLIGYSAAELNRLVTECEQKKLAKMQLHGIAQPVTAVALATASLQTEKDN
Summary of the method: as §1

[4] = biological target: T4, ERG (Homo sapiens, UniProt P11308 1-479); settings: protein: recombinant; tags: N-terminal GST; dsDNA, one strand shown
T4 sequence: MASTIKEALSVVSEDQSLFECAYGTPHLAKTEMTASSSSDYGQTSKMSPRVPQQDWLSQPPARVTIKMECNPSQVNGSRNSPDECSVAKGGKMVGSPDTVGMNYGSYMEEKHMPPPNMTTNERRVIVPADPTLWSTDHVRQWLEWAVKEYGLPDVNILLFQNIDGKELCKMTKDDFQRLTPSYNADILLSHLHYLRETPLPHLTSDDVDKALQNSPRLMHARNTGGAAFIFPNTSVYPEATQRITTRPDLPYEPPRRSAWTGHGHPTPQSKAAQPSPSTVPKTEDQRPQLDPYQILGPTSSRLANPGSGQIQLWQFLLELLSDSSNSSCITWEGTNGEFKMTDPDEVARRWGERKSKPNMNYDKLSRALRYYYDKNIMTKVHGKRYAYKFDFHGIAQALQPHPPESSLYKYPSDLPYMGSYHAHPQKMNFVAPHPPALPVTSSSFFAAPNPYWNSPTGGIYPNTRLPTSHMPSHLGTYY
Summary of the method: as §1

[5] = biological target: ELF1 (Homo sapiens, UniProt P32519 1-619); settings: protein: recombinant; tags: N-terminal GST; dsDNA, one strand shown
Chain of ELF1 (P32519 whole entry): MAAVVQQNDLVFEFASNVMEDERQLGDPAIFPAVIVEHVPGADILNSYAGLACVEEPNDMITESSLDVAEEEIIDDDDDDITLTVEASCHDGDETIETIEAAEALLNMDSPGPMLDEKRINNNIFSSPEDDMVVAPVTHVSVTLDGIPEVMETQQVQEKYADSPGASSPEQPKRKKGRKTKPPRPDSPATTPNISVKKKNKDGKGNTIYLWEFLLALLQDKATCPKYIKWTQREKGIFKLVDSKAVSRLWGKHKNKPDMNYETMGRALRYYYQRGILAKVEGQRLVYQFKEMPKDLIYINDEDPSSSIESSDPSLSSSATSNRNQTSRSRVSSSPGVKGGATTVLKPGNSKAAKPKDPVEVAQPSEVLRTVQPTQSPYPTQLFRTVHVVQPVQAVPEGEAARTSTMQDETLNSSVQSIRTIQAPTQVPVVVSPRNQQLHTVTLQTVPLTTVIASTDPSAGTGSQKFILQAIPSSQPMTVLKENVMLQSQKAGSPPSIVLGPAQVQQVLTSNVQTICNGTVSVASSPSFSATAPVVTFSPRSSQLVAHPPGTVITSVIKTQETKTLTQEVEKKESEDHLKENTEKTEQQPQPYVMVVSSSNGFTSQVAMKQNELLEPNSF
Summary of the method: as §1

[6] = biological target: T5, EHF (Homo sapiens, UniProt Q9NZC4 1-300); settings: protein: recombinant; tags: N-terminal GST; dsDNA, one strand shown
T5 sequence: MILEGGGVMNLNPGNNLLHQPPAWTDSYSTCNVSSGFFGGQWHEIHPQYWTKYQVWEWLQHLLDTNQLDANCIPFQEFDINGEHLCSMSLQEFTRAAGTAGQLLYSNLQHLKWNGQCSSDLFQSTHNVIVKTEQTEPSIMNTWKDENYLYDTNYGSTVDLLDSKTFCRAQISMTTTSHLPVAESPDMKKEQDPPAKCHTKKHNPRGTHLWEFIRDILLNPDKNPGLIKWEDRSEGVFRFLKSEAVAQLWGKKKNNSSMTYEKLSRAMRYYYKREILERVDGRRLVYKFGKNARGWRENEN
Summary of the method: as §1

[7] = biological target: SPI1 (Homo sapiens, UniProt P17947 1-270); settings: protein: recombinant; tags: N-terminal GST; dsDNA, one strand shown
Summary of the method: as §1

[8] = biological target: SPIB (Homo sapiens, UniProt Q01892 1-262); settings: protein: recombinant; tags: N-terminal GST; dsDNA, one strand shown
Chain of SPIB (Q01892 whole entry): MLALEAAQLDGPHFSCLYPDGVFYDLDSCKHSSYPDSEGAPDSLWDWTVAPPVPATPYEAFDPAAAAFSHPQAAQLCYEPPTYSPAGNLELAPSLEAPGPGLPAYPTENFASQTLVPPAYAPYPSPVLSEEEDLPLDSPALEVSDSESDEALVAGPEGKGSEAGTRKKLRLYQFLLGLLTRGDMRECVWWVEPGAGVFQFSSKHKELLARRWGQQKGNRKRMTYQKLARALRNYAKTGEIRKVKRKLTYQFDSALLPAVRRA
Summary of the method: as §1

[9] = biological target: T6, ELK3 (Homo sapiens, UniProt P41970 1-407); settings: protein: recombinant; tags: N-terminal GST; dsDNA, one strand shown
T6 sequence: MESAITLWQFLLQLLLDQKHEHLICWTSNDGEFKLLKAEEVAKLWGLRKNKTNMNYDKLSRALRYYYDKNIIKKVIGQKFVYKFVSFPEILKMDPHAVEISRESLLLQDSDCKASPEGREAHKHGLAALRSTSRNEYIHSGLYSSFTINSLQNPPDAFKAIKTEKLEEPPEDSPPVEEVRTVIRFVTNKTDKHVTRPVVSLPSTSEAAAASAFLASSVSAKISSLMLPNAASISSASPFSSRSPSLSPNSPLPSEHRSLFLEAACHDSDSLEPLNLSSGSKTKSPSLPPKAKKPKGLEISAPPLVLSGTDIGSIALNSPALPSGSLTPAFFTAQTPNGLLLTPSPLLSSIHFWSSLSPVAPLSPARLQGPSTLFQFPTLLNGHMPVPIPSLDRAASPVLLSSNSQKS
Summary of the method: as §1

[10] = biological target: T7, FEV (Homo sapiens, UniProt Q99581 1-238); settings: protein: recombinant; tags: N-terminal GST; dsDNA, one strand shown
T7 sequence: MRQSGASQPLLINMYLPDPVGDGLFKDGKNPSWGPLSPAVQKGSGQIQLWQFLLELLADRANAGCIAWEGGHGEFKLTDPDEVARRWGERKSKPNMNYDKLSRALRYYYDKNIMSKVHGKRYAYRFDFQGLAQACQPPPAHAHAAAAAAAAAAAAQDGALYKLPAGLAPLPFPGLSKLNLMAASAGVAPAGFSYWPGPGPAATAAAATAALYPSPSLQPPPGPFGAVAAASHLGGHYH
Summary of the method: as §1

[11] = biological target: ETV5 (Homo sapiens, UniProt P41161 1-510); settings: protein: recombinant; tags: N-terminal GST; dsDNA, one strand shown
Chain of ETV5 (P41161 whole entry): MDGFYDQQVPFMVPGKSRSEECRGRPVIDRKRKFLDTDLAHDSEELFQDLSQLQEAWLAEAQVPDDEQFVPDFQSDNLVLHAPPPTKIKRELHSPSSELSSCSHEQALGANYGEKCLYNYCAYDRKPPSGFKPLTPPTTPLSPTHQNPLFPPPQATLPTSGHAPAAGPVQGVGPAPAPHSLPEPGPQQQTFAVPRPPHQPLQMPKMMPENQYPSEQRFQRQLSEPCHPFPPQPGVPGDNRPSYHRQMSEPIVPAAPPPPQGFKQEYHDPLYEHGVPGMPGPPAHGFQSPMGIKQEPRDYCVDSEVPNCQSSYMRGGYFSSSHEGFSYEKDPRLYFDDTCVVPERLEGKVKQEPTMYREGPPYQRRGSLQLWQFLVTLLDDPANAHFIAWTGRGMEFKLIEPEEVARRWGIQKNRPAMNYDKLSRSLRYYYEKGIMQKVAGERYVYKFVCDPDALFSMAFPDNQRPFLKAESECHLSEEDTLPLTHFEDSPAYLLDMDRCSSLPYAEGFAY
Summary of the method: as §1

[12] = biological target: HSF1 (Homo sapiens, UniProt Q00613 1-529); settings: protein: recombinant; tags: N-terminal GST; chain copies: 3; dsDNA, one strand shown
Chain of HSF1 (Q00613 whole entry): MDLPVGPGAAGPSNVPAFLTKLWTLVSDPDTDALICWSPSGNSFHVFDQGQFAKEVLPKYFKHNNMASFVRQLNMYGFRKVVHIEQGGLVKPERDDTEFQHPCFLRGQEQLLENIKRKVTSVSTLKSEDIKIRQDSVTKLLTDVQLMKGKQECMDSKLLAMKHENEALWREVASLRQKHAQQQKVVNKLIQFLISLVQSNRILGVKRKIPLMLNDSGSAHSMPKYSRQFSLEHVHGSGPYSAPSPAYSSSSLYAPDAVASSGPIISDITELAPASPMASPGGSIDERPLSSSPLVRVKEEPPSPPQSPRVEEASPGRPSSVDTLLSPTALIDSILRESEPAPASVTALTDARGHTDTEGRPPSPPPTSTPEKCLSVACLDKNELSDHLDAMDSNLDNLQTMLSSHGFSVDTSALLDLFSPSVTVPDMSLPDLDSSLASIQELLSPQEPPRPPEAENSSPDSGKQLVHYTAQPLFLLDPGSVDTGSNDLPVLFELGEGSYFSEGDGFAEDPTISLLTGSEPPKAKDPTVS
Summary of the method: as §1

[13] = biological target: T8, SPIC (Homo sapiens, UniProt Q8N5J4 1-248); settings: protein: recombinant; tags: N-terminal GST; dsDNA, one strand shown
T8 sequence: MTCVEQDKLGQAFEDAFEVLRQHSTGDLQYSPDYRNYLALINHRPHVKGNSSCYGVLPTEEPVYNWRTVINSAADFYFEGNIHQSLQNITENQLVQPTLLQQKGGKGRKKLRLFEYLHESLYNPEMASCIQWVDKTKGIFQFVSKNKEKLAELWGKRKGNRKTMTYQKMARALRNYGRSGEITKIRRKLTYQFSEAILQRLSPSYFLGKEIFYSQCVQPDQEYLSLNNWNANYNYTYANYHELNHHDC
Summary of the method: as §1

[14] = biological target: ELF4 (Homo sapiens, UniProt Q99607 1-663); settings: protein: recombinant; tags: N-terminal GST; dsDNA, one strand shown
Chain of ELF4 (Q99607 whole entry): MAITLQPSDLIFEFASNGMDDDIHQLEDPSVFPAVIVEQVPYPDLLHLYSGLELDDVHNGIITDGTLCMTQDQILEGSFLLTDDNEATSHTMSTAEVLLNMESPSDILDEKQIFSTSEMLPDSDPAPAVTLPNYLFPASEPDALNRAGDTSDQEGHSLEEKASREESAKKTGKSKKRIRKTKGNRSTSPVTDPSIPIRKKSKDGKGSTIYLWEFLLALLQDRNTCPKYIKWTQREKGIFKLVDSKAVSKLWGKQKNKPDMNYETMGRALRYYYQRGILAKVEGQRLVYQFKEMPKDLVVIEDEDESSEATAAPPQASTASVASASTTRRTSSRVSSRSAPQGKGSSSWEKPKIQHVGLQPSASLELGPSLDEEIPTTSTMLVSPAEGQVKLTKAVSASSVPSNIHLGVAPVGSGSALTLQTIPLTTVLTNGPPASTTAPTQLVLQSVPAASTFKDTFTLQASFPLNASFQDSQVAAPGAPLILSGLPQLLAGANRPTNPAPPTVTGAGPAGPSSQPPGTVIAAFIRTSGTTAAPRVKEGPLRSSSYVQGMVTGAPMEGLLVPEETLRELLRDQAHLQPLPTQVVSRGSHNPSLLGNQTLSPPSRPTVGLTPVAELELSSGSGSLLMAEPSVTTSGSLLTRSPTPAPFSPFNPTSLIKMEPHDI
Summary of the method: as §1

[15] = biological target: T9, ELK4 (Homo sapiens, UniProt P28324-2 1-405); settings: protein: recombinant; tags: N-terminal GST; dsDNA, one strand shown
T9 sequence: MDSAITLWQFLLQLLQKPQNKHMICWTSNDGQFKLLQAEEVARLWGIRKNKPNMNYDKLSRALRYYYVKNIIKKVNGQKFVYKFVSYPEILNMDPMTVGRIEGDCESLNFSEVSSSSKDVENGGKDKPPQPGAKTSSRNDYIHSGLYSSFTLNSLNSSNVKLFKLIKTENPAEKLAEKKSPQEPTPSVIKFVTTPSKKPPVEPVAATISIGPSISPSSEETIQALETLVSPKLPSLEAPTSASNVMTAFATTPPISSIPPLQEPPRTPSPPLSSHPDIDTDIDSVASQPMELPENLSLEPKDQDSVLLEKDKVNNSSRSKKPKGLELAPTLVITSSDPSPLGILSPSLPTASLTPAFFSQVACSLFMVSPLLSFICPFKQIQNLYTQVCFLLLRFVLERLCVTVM
Summary of the method: as §1

[16] = biological target: T10, ETV2 (Homo sapiens, UniProt O00321 1-342); settings: protein: recombinant; tags: N-terminal GST; dsDNA, one strand shown
T10 sequence: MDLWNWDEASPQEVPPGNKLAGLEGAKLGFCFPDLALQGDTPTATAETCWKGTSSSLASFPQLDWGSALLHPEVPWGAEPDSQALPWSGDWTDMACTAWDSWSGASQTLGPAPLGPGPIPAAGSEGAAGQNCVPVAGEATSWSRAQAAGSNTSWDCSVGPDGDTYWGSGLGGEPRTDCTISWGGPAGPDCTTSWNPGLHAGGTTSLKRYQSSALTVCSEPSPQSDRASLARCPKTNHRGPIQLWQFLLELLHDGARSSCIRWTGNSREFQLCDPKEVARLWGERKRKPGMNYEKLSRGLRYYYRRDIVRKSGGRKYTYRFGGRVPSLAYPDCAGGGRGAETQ
Summary of the method: as §1

[17] = biological target: T11, ELF3 (Homo sapiens, UniProt P78545 1-371); settings: protein: recombinant; tags: N-terminal GST; dsDNA, one strand shown
T11 sequence: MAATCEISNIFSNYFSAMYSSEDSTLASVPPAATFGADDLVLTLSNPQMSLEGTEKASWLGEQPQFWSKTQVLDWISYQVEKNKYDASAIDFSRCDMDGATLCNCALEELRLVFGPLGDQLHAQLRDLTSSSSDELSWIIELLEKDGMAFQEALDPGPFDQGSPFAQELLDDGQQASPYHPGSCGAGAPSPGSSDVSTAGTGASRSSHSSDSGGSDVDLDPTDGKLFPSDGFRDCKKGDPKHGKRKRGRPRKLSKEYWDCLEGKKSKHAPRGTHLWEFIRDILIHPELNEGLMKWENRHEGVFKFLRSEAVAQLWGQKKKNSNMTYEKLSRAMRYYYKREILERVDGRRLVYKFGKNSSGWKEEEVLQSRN
Summary of the method: as §1

[18] = biological target: CRX (Homo sapiens, UniProt O43186 1-299); settings: protein: recombinant; tags: N-terminal GST; dsDNA, one strand shown
Chain of CRX (O43186 whole entry): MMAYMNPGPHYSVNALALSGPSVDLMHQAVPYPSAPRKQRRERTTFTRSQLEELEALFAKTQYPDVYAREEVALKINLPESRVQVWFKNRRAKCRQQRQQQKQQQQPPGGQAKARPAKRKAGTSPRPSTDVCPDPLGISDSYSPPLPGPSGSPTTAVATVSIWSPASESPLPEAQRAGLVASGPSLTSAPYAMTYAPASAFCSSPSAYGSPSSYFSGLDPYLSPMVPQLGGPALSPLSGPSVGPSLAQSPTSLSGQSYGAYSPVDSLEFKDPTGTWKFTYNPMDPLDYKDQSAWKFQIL
Summary of the method: as §1

[19] = biological target: ETV1 (Homo sapiens, UniProt P50549 1-477); settings: protein: recombinant; tags: N-terminal GST; dsDNA, one strand shown
Chain of ETV1 (P50549 whole entry): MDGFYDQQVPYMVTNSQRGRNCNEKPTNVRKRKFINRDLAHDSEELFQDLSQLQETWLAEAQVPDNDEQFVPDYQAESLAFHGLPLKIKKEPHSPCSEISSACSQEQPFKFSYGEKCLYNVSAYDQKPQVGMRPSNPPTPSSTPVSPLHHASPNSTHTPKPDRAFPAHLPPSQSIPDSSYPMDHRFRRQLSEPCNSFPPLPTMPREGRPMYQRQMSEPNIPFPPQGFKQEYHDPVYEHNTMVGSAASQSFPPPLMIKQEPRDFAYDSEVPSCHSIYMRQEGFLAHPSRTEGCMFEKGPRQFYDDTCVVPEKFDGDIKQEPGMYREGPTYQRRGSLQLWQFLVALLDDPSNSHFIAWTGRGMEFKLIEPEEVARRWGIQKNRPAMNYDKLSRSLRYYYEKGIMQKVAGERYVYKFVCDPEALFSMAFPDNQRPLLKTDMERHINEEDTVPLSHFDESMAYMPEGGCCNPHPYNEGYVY
Summary of the method: as §1

Sequence: ACATCC
- binding signal [1]: 2.58 fold enrichment (6-mer frequency, TF over GST control)
- binding signal [2]: 2.73 fold enrichment (6-mer frequency, TF over GST control)
- binding signal [3]: 2.39 fold enrichment (6-mer frequency, TF over GST control)
- binding signal [4]: 3.08 fold enrichment (6-mer frequency, TF over GST control)
- binding signal [5]: 2.35 fold enrichment (6-mer frequency, TF over GST control)
- binding signal [6]: 2.7 fold enrichment (6-mer frequency, TF over GST control)
- binding signal [7]: 2.5 fold enrichment (6-mer frequency, TF over GST control)
- binding signal [8]: 2.69 fold enrichment (6-mer frequency, TF over GST control)
- binding signal [9]: 2.98 fold enrichment (6-mer frequency, TF over GST control)
- binding signal [10]: 3.7 fold enrichment (6-mer frequency, TF over GST control)
- binding signal [11]: 2.77 fold enrichment (6-mer frequency, TF over GST control)
- binding signal [12]: 1.06 fold enrichment (6-mer frequency, TF over GST control)
- binding signal [13]: 2.43 fold enrichment (6-mer frequency, TF over GST control)
- binding signal [14]: 2.28 fold enrichment (6-mer frequency, TF over GST control)
- binding signal [15]: 2.29 fold enrichment (6-mer frequency, TF over GST control)
- binding signal [16]: 2.61 fold enrichment (6-mer frequency, TF over GST control)
- binding signal [17]: 2.38 fold enrichment (6-mer frequency, TF over GST control)
- binding signal [18]: 1.05 fold enrichment (6-mer frequency, TF over GST control)
- binding signal [19]: 2.66 fold enrichment (6-mer frequency, TF over GST control)
